According to PubChem BioAssay AID743294 (Broad Institute, 2014):
Results with a measured potency or affinity are listed apart. Calls of active or inactive are those of the source.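 The calls were made as follows: active = compounds lowering fluorescence whose fitted half-maximal dose is at most twice the top valid dose; inconclusive = flat fit between -70% and -30%, or poor curve fit; inactive = the rest.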

Molecular target: Caspase-8 (Homo sapiens) (UniProt Q14790)
Assay: caspase-8 inhibition counter-screen, dose response, selectivity assay for caspase-6 inhibitor project, biochemical, Z-IETD-R110 fluorescence, cherry-picked samples (AID 743294)

Chain of Caspase-8 (Homo sapiens) (Q14790 whole entry, looked up): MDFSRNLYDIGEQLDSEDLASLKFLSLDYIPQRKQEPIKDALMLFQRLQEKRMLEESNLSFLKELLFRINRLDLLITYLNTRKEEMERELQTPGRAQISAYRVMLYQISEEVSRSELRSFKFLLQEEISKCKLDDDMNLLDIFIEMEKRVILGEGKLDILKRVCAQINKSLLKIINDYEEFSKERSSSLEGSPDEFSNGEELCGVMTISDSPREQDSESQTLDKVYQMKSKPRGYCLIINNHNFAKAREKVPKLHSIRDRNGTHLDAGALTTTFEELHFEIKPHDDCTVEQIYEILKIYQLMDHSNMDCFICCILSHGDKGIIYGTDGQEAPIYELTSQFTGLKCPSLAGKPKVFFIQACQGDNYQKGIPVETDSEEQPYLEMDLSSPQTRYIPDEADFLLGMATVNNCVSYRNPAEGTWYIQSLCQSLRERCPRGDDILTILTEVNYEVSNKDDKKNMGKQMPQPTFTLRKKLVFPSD

Compound | outcome
CN1CCc2cc3c(c4c2C1Cc1ccccc1-4)OCO3 (configuration not stated) | inactive
CC(Cc1ccc(O)cc1)NCC(O)c1ccc(O)c(O)c1 (configuration not stated) | inactive
